{"source": "PubChem BioAssay AID463205", "about": "(Broad Institute, 2010)", "note": "In all, about 2,400 compounds went through this assay and about 20 (0.8%) were called active. The entries come from a sample that favours actives as a whole. Unmarked numbers belong to inactive results.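 The calls were made as follows: active = AC50 no more than ten times the highest tested concentration, or full inhibition at every dose giving a flat fit (cut at about 30 µM in these data); inconclusive = flat fit with activity between 30% and 70%, or poor-quality invalid fit; inactive = AC50 more than ten times the top tested dose.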"}
{"assay": "luciferase-based ADP detection interference – biochemical, luminescence, cell-free, homogeneous, artefact control for GSK-3a inhibitor project, dose response (AID 463205);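 also: kinase-free counter-screen against the ADP-Glo detection reagents only; potency is for inhibitors that reduce the luminescence signal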", "conditions": "Cell-free ADP-Glo detection reagents, 5 uM ADP"}
{"smiles": "COc1ccc(-c2nnc(SCC(=O)Nc3ccccc3OC)o2)cc1", "AC50": "> 30 µM"}
{"smiles": "COc1ccccc1/C=N/NC(=O)c1nnn(-c2nonc2N)c1-c1cccs1", "AC50": "> 30 µM"}
{"smiles": "Cc1sc2ncnc(N3CCC(C(=O)Nc4ccc(C#N)cc4)CC3)c2c1C", "AC50": "> 30 µM"}
{"smiles": "Cc1ccc(NC(=O)CSc2nnc(-c3ccncc3)o2)cc1", "AC50": "> 30 µM"}
{"smiles": "Cc1cc(C)c2[nH]c(O)c(N=Nc3ccc(C(=O)O)cc3)c2c1", "AC50": "> 30 µM"}
{"smiles": "COc1cccc(C(=O)O/N=C(\\N)c2ccccn2)c1", "AC50": "18.9 µM (active)"}
{"smiles": "C[n+]1cccc(C2C(C#N)=C(N)Oc3c2ccc2ccccc32)c1", "note": "(stereo not given)", "AC50": "> 30 µM"}
{"smiles": "COc1ccc(C(=O)NNC(=O)c2ccccn2)cc1", "AC50": "14.9 µM (active)"}
{"smiles": "COC(=O)C1(C#N)C(c2ccccc2)C1(C(=O)OC)C(=O)OC", "note": "(stereo not given)", "AC50": "> 30 µM"}
{"smiles": "CC1(C)Cc2cccc(C(=O)NCc3ccco3)c2O1", "AC50": "> 30 µM"}
{"smiles": "CCC(C)Nc1nc(N)c([N+](=O)[O-])c(N2CCCCCC2)n1", "note": "(stereo not given)", "AC50": "> 30 µM"}
{"smiles": "Nc1nc(-c2ccccc2)nc(-c2ccccc2O)n1", "AC50": "> 30 µM"}
{"smiles": "Fc1ccc(-c2nc3n(n2)Cc2ccccc2-3)cc1", "AC50": "> 30 µM"}
{"smiles": "O=C(NCCCn1ccnc1)C(=O)NC1CCCCC1", "AC50": "> 30 µM"}
{"smiles": "N#Cc1c2c(c(NCc3ccco3)n3c1nc1ccccc13)CCC2", "AC50": "> 30 µM"}
{"smiles": "COc1cccc(-c2nc(-c3ccccc3)[nH]c(=O)c2C#N)c1", "AC50": "> 30 µM"}
{"smiles": "O=C(CCN1CCOCC1)Nc1cccc(Br)c1", "AC50": "> 30 µM"}
{"smiles": "Nc1nonc1-n1nnc(C(=O)N/N=C/c2ccncc2)c1CSc1ccc(Cl)cc1", "AC50": "> 30 µM"}
{"smiles": "COc1cccc(/C=c2\\s/c(=C\\C(=O)C(C)(C)C)[nH]c2=O)c1", "AC50": "> 30 µM"}
{"smiles": "Nc1nc2n(n1)C(c1ccc(F)cc1)CC(c1ccc(F)cc1)N2", "note": "(stereo not given)", "AC50": "> 30 µM"}
{"smiles": "CCC/C(=N/NC(=O)c1nnn(-c2nonc2N)c1CN1CCCCC1)c1ccccc1", "AC50": "> 30 µM"}
{"smiles": "Cc1cc(NC(=O)CCSc2nc(-c3ccco3)cc(C(F)(F)F)n2)n(-c2ccccc2)n1", "AC50": "> 30 µM"}
{"smiles": "Cn1c(=O)c2[nH]c(N3CCOCC3)nc2n(-c2ccccc2)c1=O", "AC50": "> 30 µM"}
{"smiles": "COCc1c(C(=O)N/N=C\\c2cccnc2)nnn1-c1nonc1N", "AC50": "> 30 µM"}
{"smiles": "COc1ccc(-c2cc(C(=O)N3CCN(c4ccccc4)CC3)no2)cc1OC", "AC50": "> 30 µM"}
{"smiles": "CCOC(=O)c1[nH]c2c(c1C)C(=O)CC(c1ccc(OC)c(OC)c1)C2", "note": "(stereo not given)", "AC50": "> 30 µM"}
{"smiles": "O=C(c1ccc(Cl)cc1)c1cnc(Nc2ccccc2)s1", "AC50": "> 30 µM"}
{"smiles": "O=C1c2cnc3nc(SCc4ccccc4)nn3c2CC2c3ccccc3CCN12", "note": "(stereo not given)", "AC50": "> 30 µM"}
{"smiles": "COc1ccc(NC(=O)Nc2ccc(F)cc2F)c(C)c1", "AC50": "> 30 µM"}
{"smiles": "COc1ccc(Nc2sc(C(=O)c3ccc(Cl)cc3)c(N)c2C(=O)Nc2ccccc2OC)cc1", "AC50": "> 30 µM"}
{"smiles": "O=C(O)COc1c(Cl)cc(/C=C2/NC(=O)NC2=O)cc1Br", "AC50": "> 30 µM"}
{"smiles": "Cn1c(N=Nc2ccccc2)nc2ccccc21", "AC50": "27.9 µM (active)"}
{"smiles": "CCCCOC(=O)Nc1nnc(COc2ccccc2)s1", "AC50": "> 30 µM"}
{"smiles": "Cc1cc(NC(=O)COC(=O)c2cc(S(=O)(=O)N3CCOCC3)ccc2N2CCCCC2)no1", "AC50": "> 30 µM"}
{"smiles": "C(=N\\Nc1ncnc2sc3c(c12)CCC3)/c1ccncc1", "AC50": "> 30 µM"}
{"smiles": "COc1ccccc1CC(=O)N1CCOCC1", "AC50": "> 30 µM"}
{"smiles": "Nc1c(S(=O)(=O)c2ccccc2)nnn1-c1ccccc1", "AC50": "> 30 µM"}
{"smiles": "c1cncc(-c2nc(NCC3COc4ccccc4O3)c3ccccc3n2)c1", "note": "(stereo not given)", "AC50": "> 30 µM"}
{"smiles": "CN(c1nc2nonc2nc1NC1CC1)C1CCOC1", "note": "(stereo not given)", "AC50": "> 30 µM"}
{"smiles": "Cc1ccc(C(=O)O/N=C(\\N)c2cccc([N+](=O)[O-])c2)cc1", "AC50": "> 30 µM"}
{"smiles": "CC(C)(C)NC(=O)/C(=C\\c1ccccc1F)NC(=O)c1ccc([N+](=O)[O-])cc1", "AC50": "> 30 µM"}
{"smiles": "CC(C)CC(=O)NC(=S)Nc1sc2c(c1C(N)=O)CCC2", "AC50": "> 30 µM"}
{"smiles": "CC(=O)c1sc(NC(=O)CN2C(=O)NC3(CCCC3)C2=O)nc1-c1ccccc1", "AC50": "> 30 µM"}
{"smiles": "Cc1nc2ncnn2c(C)c1Cc1c(Cl)cccc1Cl", "AC50": "> 30 µM"}
{"smiles": "CC(OC(=O)Cc1c[nH]c2ccccc12)C(=O)c1ccccc1", "note": "(stereo not given)", "AC50": "> 30 µM"}
{"smiles": "CCc1cc(C(=O)c2ccc(OC)cc2)c(NC(=O)COCC(=O)O)s1", "AC50": "> 30 µM"}
{"smiles": "CC(C)(C)C(=O)c1cnc(Nc2ccccc2Cl)s1", "AC50": "> 30 µM"}
{"smiles": "O=C(COC(=O)c1ccc(F)cc1F)Nc1ccc(Cl)cn1", "AC50": "> 30 µM"}
{"smiles": "COc1cc(/C=N/NC(=O)c2ccoc2C)ccc1O", "AC50": "> 30 µM"}
{"smiles": "O=C(Nc1cccc(Cl)c1N1CCOCC1)c1ccc(Br)o1", "AC50": "> 30 µM"}
{"smiles": "CCOC(=O)c1sc(NC(=O)C2CC2)nc1C", "AC50": "> 30 µM"}
{"smiles": "O=C(CSc1ccccc1)Nc1ccc2c(c1)C(=O)NC2=O", "AC50": "> 30 µM"}
{"smiles": "CCN1CCN(c2nc(Nc3cccc(OC)c3)nc(N)c2[N+](=O)[O-])CC1", "AC50": "> 30 µM"}
{"smiles": "COc1ccc(NC(=O)CN(C)C2CCCCC2)c([N+](=O)[O-])c1", "AC50": "> 30 µM"}
{"smiles": "O=c1cc(-c2ccsc2)oc2ccccc12", "AC50": "> 30 µM"}
{"smiles": "Cc1occc1C(=O)N/N=C/c1ccc(N(C)C)cc1", "AC50": "28.1 µM (active)"}
{"smiles": "Cc1cccc(NC(=O)CSCc2nc3c(nnn3Cc3ccc(F)cc3)c(=O)[nH]2)c1C", "AC50": "> 30 µM"}
{"smiles": "O=C1CC(c2cccs2)CC2=C1C(c1ccccc1)n1ncnc1N2", "note": "(stereo not given)", "AC50": "> 30 µM"}
{"smiles": "O=[N+]([O-])c1cc(S(=O)(=O)N2CCCCC2)ccc1NCCCN1CCOCC1", "AC50": "> 30 µM"}
{"smiles": "CN(C)Cc1c(C(=O)N/N=C/C2CC=CCC2)nnn1-c1nonc1N", "note": "(stereo not given)", "AC50": "> 30 µM"}
{"smiles": "Nc1nccnc1C(=O)N/N=C/c1ccco1", "AC50": "> 30 µM"}
{"smiles": "O=C(CSc1nnc(-c2ccc(O)cc2)o1)Nc1ccccc1Br", "AC50": "> 30 µM"}
{"smiles": "CNC(=O)c1ccc(NC(=O)C2CCN(c3ncnc4sc(C)c(C)c34)CC2)cc1", "AC50": "> 30 µM"}
{"smiles": "Cc1nc2c(C)cccn2c1/C(O)=C1\\C(=O)C(=O)N(CCN2CCOCC2)C1c1cccs1", "note": "(stereo not given)", "AC50": "> 30 µM"}
{"smiles": "COc1cccc(/C=N/n2nnnc2N)c1OCC#N", "AC50": "> 30 µM"}
{"smiles": "C=CC(=O)Nc1sc2c(c1C(N)=O)CCCC2", "AC50": "> 30 µM"}
{"smiles": "CCOC(=O)c1c(NC(=O)CN2C(=O)NC3(CCCCC3C)C2=O)sc(C)c1CC", "note": "(stereo not given)", "AC50": "> 30 µM"}
{"smiles": "O=C(c1ccco1)N(Cc1cccc([N+](=O)[O-])c1)c1ccc(Br)cc1", "AC50": "> 30 µM"}
{"smiles": "COc1ccc(C(=O)c2ccccc2Cl)cc1", "AC50": "> 30 µM"}
{"smiles": "CCOC(=O)N1CCc2c(sc3[nH]c(=S)[nH]c(=S)c23)C1", "AC50": "> 30 µM"}
{"smiles": "CC1=C(C(=O)OCc2ccccc2)C(c2cccc(Br)c2)NC(=O)N1", "note": "(stereo not given)", "AC50": "> 30 µM"}
{"smiles": "COc1ccc(O)c(-c2nc(N)nc(N)n2)c1", "AC50": "> 30 µM"}
{"smiles": "CCCOc1ccc(-c2nnc(N)s2)cc1", "AC50": "> 30 µM"}
{"smiles": "CCOC(=O)c1cnc2c(Cl)c(Cl)ccc2c1N1CCN(C)CC1", "AC50": "> 30 µM"}
{"smiles": "CC(=O)Nc1ccc(Nc2ncnc(N)c2[N+](=O)[O-])cc1", "AC50": "> 30 µM"}
{"smiles": "COc1ccc(OC)c(/C=C2\\Oc3cc(OCC(=O)N4CCC[C@H]4C(=O)O)ccc3C2=O)c1", "AC50": "> 30 µM"}
{"smiles": "COc1ccc(C(=O)O/N=C(\\N)c2ccccn2)c(OC)c1", "AC50": "> 30 µM"}
{"smiles": "COc1ccc(-c2cn3cccnc3n2)cc1NC(=O)C(C)C", "AC50": "> 30 µM"}
{"smiles": "CS(=O)(=O)Nc1ccc(-c2cc(/C=C3\\SC(N)=NC3=O)c[nH]c2=O)cc1", "AC50": "> 30 µM"}
{"smiles": "CCN1CCN(c2nc(Nc3cccc(F)c3)nc(N)c2[N+](=O)[O-])CC1", "AC50": "> 30 µM"}
{"smiles": "COc1ccc(/C=C/c2nc3ccccc3n2C)cc1", "AC50": "14.3 µM (active)"}
{"smiles": "O=C(N/N=C/c1cccnc1)c1cc2c(ccc3ccccc32)o1", "AC50": "> 30 µM"}
{"smiles": "CC(C)OCCCNc1nc2c([nH]1)c(=O)n(C)c(=O)n2C", "AC50": "> 30 µM"}
{"smiles": "Cc1nc2ccccc2n2c(-c3ccccc3)c3c(=O)n(C)c(=O)n(C)c3c12", "AC50": "> 30 µM"}
{"smiles": "CCOc1ccc2ccccc2c1/C=N/n1cncn1", "AC50": "> 30 µM"}
{"smiles": "COc1ccccc1NC(=O)CSc1nnc(-c2ccccc2)o1", "AC50": "> 30 µM"}
{"smiles": "Oc1ccc(-c2csc(Nc3ccccn3)n2)c(O)c1", "AC50": "> 30 µM"}
{"smiles": "CC(=NCCCn1ccnc1)c1c(O)n(Cc2ccccc2)c(=O)[nH]c1=O", "AC50": "> 30 µM"}
{"smiles": "CCCc1[nH]nc2c1C(c1ccc(O)c(OC)c1)C(C#N)=C(N)O2", "note": "(stereo not given)", "AC50": "> 30 µM"}
{"smiles": "NC(=O)c1ccsc1NC(=O)C1CC1", "AC50": "> 30 µM"}
{"smiles": "COCCOC(=O)c1[nH]c2c(c1C)C(=O)CC(c1cc(OC)c(OC)c(OC)c1)C2", "note": "(stereo not given)", "AC50": "> 30 µM"}
{"smiles": "Cc1cccc(/C(N)=N/OC(=O)c2ccc3c(c2)OCO3)c1", "AC50": "27.3 µM (active)"}
{"smiles": "Nc1nonc1-n1nnc(C(=O)N/N=C/c2ccccc2Cl)c1-c1ccccc1", "AC50": "> 30 µM"}
{"smiles": "COc1ccc(C(=O)c2sc3nc(-c4ccc(OC)cc4)ccc3c2N)cc1", "AC50": "> 30 µM"}
{"smiles": "O=C(c1ccc2c3n(nc2c1)-c1ccc(Cl)cc1CO3)N1CCOCC1", "AC50": "> 30 µM"}
